# Molecular target: Nonstructural protein 3 (Zika virus) (UniProt A0A024AXB9)
# Conditions: PRVABC59, Concentration 10.0 uM
# Chain of Nonstructural protein 3 (Zika virus) (A0A024AXB9 as listed by the source): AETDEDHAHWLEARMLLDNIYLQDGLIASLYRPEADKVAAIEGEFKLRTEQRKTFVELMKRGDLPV
compound,measurement,setting,value
N#C[C@]1(Nc2ccc3c(c2)CNC3)C(=O)Nc2ccc(Cl)cc21,pKD,"Immobilization level 10000.0 pg/mm2, Rmax 25.0 pg/mm2, ka 264211.625 M-1s-1, kd 1.585 1/s",5.22
same,pKD,"Immobilization level 12000.0 pg/mm2, Rmax 32.0 pg/mm2, ka 105814.14 M-1s-1, kd 0.856 1/s",5.09
same,pKD,"Immobilization level 13000.0 pg/mm2, Rmax 39.0 pg/mm2, ka 121808.508 M-1s-1, kd 1.295 1/s",4.97
Cn1cc(CCc2nc3c(C(=O)Nc4ccc5c(c4)CNC5)cc(Cl)cc3[nH]2)cn1,pKD,"Immobilization level 10000.0 pg/mm2, Rmax 29.0 pg/mm2, ka 162831.43 M-1s-1, kd 0.539 1/s",5.48
same,pKD,"Immobilization level 12000.0 pg/mm2, Rmax 67.0 pg/mm2, ka 60654.253 M-1s-1, kd 0.241 1/s",5.4
same,pKD,"Immobilization level 13000.0 pg/mm2, Rmax 46.0 pg/mm2, ka 118753.092 M-1s-1, kd 0.416 1/s",5.46
O=C(Nc1ccc2c(c1)CNC2)c1ccccc1-n1cccc1,pKD,"Immobilization level 5500.0 pg/mm2, Rmax 27.0 pg/mm2, ka 207569.847 M-1s-1, kd 8.279 1/s",4.4
N#Cc1ccc(Cl)c(C(=O)Nc2ccc3c(c2)CNC3)c1,pKD,"Immobilization level 10000.0 pg/mm2, Rmax 28.0 pg/mm2, ka 455778.547 M-1s-1, kd 4.384 1/s",5.02
same,pKD,"Immobilization level 12000.0 pg/mm2, Rmax 32.0 pg/mm2, ka 264828.882 M-1s-1, kd 2.458 1/s",5.03
same,pKD,"Immobilization level 13000.0 pg/mm2, Rmax 23.0 pg/mm2, ka 313770.073 M-1s-1, kd 2.521 1/s",5.09
CC(C)c1ccc(Cl)cc1C(=O)Nc1ccc2c(c1)CNC2,pKD,"Immobilization level 10000.0 pg/mm2, Rmax 50.0 pg/mm2, ka 207835.98 M-1s-1, kd 5.69 1/s",4.56
same,pKD,"Immobilization level 12000.0 pg/mm2, Rmax 40.0 pg/mm2, ka 170668.879 M-1s-1, kd 3.145 1/s",4.74
same,pKD,"Immobilization level 13000.0 pg/mm2, Rmax 24.0 pg/mm2, ka 212611.498 M-1s-1, kd 2.587 1/s",4.92
CC(C)NC(=O)[C@H](Nc1ccc2c(c1)CNC2)c1cc(Cl)cc2[nH]ncc12,pKD,"Immobilization level 10000.0 pg/mm2, Rmax 25.0 pg/mm2, ka 625134.982 M-1s-1, kd 0.246 1/s",6.4
same,pKD,"Immobilization level 12000.0 pg/mm2, Rmax 48.0 pg/mm2, ka 290518.5 M-1s-1, kd 0.198 1/s",6.17
same,pKD,"Immobilization level 13000.0 pg/mm2, Rmax 30.0 pg/mm2, ka 486694.476 M-1s-1, kd 0.217 1/s",6.35
CC(C)COc1ccc(Cl)cc1C(=O)Nc1ccc2c(c1)CNC2,pKD,"Immobilization level 10000.0 pg/mm2, Rmax 31.0 pg/mm2, ka 259814.072 M-1s-1, kd 6.366 1/s",4.61
same,pKD,"Immobilization level 12000.0 pg/mm2, Rmax 37.0 pg/mm2, ka 228783.03 M-1s-1, kd 3.033 1/s",4.88
same,pKD,"Immobilization level 13000.0 pg/mm2, Rmax 33.0 pg/mm2, ka 351290.772 M-1s-1, kd 5.134 1/s",4.83
Cc1ccc2cc(Cl)cc(C(=O)Nc3ccc4c(c3)CNC4)c2n1,pKD,"Immobilization level 10000.0 pg/mm2, Rmax 26.0 pg/mm2, ka 93254.644 M-1s-1, kd 1.647 1/s",4.75
same,pKD,"Immobilization level 12000.0 pg/mm2, Rmax 38.0 pg/mm2, ka 56274.373 M-1s-1, kd 0.881 1/s",4.8
same,pKD,"Immobilization level 13000.0 pg/mm2, Rmax 28.0 pg/mm2, ka 92341.007 M-1s-1, kd 1.18 1/s",4.89
O=C(Nc1ccc2c(c1)CNC2)c1cc(Br)cc2[nH]c(C3CCOCC3)nc12,pKD,"Immobilization level 10000.0 pg/mm2, Rmax 36.0 pg/mm2, ka 49989.202 M-1s-1, kd 0.558 1/s",4.95
same,pKD,"Immobilization level 12000.0 pg/mm2, Rmax 42.0 pg/mm2, ka 41393.875 M-1s-1, kd 0.2 1/s",5.32
same,pKD,"Immobilization level 13000.0 pg/mm2, Rmax 57.0 pg/mm2, ka 35403.894 M-1s-1, kd 0.403 1/s",4.94
O=C(Nc1ccc2c(c1)CNC2)c1cc(Cl)ccc1OC1CCCC1,pKD,"Immobilization level 12000.0 pg/mm2, Rmax 40.0 pg/mm2, ka 319034.623 M-1s-1, kd 3.897 1/s",4.91
O=C(Nc1ccc2c(c1)CNC2)c1cncc(-c2ccccc2)c1,pKD,"Immobilization level 4900.0 pg/mm2, Rmax 10.0 pg/mm2, ka 220188.498 M-1s-1, kd 3.981 1/s",4.74
same,pKD,"Immobilization level 5500.0 pg/mm2, Rmax 48.0 pg/mm2, ka 177152.77 M-1s-1, kd 5.77 1/s",4.49
O=C(Nc1ccc([C@H]2CCNC2)cc1)c1cc(Cl)cc2[nH]ncc12,pKD,"Immobilization level 10000.0 pg/mm2, Rmax 36.0 pg/mm2, ka 266986.751 M-1s-1, kd 3.172 1/s",4.92
same,pKD,"Immobilization level 12000.0 pg/mm2, Rmax 43.0 pg/mm2, ka 228557.467 M-1s-1, kd 2.265 1/s",5
same,pKD,"Immobilization level 13000.0 pg/mm2, Rmax 32.0 pg/mm2, ka 486506.686 M-1s-1, kd 3.313 1/s",5.17
O=C(NCc1ccc(F)cc1)[C@H](Nc1ccc2c(c1)CNC2)c1cc(Cl)cc2[nH]ncc12,pKD,"Immobilization level 10000.0 pg/mm2, Rmax 51.0 pg/mm2, ka 449498.965 M-1s-1, kd 0.143 1/s",6.5
same,pKD,"Immobilization level 12000.0 pg/mm2, Rmax 66.0 pg/mm2, ka 240349.747 M-1s-1, kd 0.114 1/s",6.32
same,pKD,"Immobilization level 13000.0 pg/mm2, Rmax 64.0 pg/mm2, ka 328786.628 M-1s-1, kd 0.139 1/s",6.37
O=C(Nc1ccc2c(c1)CN(CC(F)F)C2)c1cc(Cl)cc2[nH]ncc12,pKD,"Immobilization level 5500.0 pg/mm2, Rmax 11.0 pg/mm2, ka 80918.609 M-1s-1, kd 0.287 1/s",5.45
O=C(Nc1ccc2c(c1)CNC2)c1cc(F)cc2[nH]ncc12,pKD,"Immobilization level 10000.0 pg/mm2, Rmax 50.0 pg/mm2, ka 86776.347 M-1s-1, kd 0.122 1/s",5.85
same,pKD,"Immobilization level 12000.0 pg/mm2, Rmax 119.0 pg/mm2, ka 21922.372 M-1s-1, kd 0.021 1/s",6.01
same,pKD,"Immobilization level 13000.0 pg/mm2, Rmax 93.0 pg/mm2, ka 46087.669 M-1s-1, kd 0.088 1/s",5.72
CC(C)c1nc2c(C(=O)Nc3ccc4c(c3)CNC4)cc(Br)cc2[nH]1,pKD,"Immobilization level 10000.0 pg/mm2, Rmax 28.0 pg/mm2, ka 451108.713 M-1s-1, kd 0.396 1/s",6.06
same,pKD,"Immobilization level 12000.0 pg/mm2, Rmax 37.0 pg/mm2, ka 197303.267 M-1s-1, kd 0.307 1/s",5.81
same,pKD,"Immobilization level 13000.0 pg/mm2, Rmax 31.0 pg/mm2, ka 315714.539 M-1s-1, kd 0.366 1/s",5.94
O=C(Nc1ccc2c(c1)CNCC2)c1cc(Cl)cc2[nH]ncc12,pKD,"Immobilization level 10000.0 pg/mm2, Rmax 29.0 pg/mm2, ka 396120.04 M-1s-1, kd 1.246 1/s",5.5
same,pKD,"Immobilization level 12000.0 pg/mm2, Rmax 39.0 pg/mm2, ka 584891.909 M-1s-1, kd 0.796 1/s",5.87
same,pKD,"Immobilization level 13000.0 pg/mm2, Rmax 25.0 pg/mm2, ka 840035.203 M-1s-1, kd 1.038 1/s",5.91
CN1Cc2ccc(NC(=O)c3cc(Cl)cc4[nH]ncc34)cc2C1,pKD,"Immobilization level 10000.0 pg/mm2, Rmax 20.0 pg/mm2, ka 391825.056 M-1s-1, kd 0.668 1/s",5.77
same,pKD,"Immobilization level 12000.0 pg/mm2, Rmax 38.0 pg/mm2, ka 177362.143 M-1s-1, kd 0.381 1/s",5.67
same,pKD,"Immobilization level 13000.0 pg/mm2, Rmax 24.0 pg/mm2, ka 298987.187 M-1s-1, kd 0.52 1/s",5.76
CC(C)c1cc(Br)cc(C(=O)Nc2ccc3c(c2)CNC3)c1,pKD,"Immobilization level 10000.0 pg/mm2, Rmax 17.0 pg/mm2, ka 881880.966 M-1s-1, kd 1.212 1/s",5.86
same,pKD,"Immobilization level 12000.0 pg/mm2, Rmax 74.0 pg/mm2, ka 247931.968 M-1s-1, kd 0.872 1/s",5.45
same,pKD,"Immobilization level 13000.0 pg/mm2, Rmax 30.0 pg/mm2, ka 643252.953 M-1s-1, kd 1.046 1/s",5.79
O=C(Nc1ccc2c(c1)CNC2)c1cc(Cl)cc(C2CC2)c1,pKD,"Immobilization level 10000.0 pg/mm2, Rmax 36.0 pg/mm2, ka 451548.811 M-1s-1, kd 1.111 1/s",5.61
same,pKD,"Immobilization level 12000.0 pg/mm2, Rmax 40.0 pg/mm2, ka 259383.571 M-1s-1, kd 0.558 1/s",5.67
same,pKD,"Immobilization level 13000.0 pg/mm2, Rmax 32.0 pg/mm2, ka 444846.323 M-1s-1, kd 0.765 1/s",5.76
CCOCCCN1Cc2ccc(NC(=O)c3cc(Cl)cc4[nH]ncc34)cc2C1,pKD,"Immobilization level 3900.0 pg/mm2, Rmax 34.0 pg/mm2, ka 194403.459 M-1s-1, kd 4.353 1/s",4.65
same,pKD,"Immobilization level 4900.0 pg/mm2, Rmax 26.0 pg/mm2, ka 190862.396 M-1s-1, kd 2.393 1/s",4.9
same,pKD,"Immobilization level 5500.0 pg/mm2, Rmax 37.0 pg/mm2, ka 197216.313 M-1s-1, kd 2.701 1/s",4.86
O=C(Nc1ccc2c(c1)CNC2)c1cc(Cl)cc2nccnc12,pKD,"Immobilization level 10000.0 pg/mm2, Rmax 21.0 pg/mm2, ka 195303.568 M-1s-1, kd 2.342 1/s",4.92
same,pKD,"Immobilization level 12000.0 pg/mm2, Rmax 40.0 pg/mm2, ka 106100.572 M-1s-1, kd 1.111 1/s",4.98
same,pKD,"Immobilization level 13000.0 pg/mm2, Rmax 32.0 pg/mm2, ka 148862.644 M-1s-1, kd 1.839 1/s",4.91
NCCc1ccc(NC(=O)c2cc(Cl)cc3[nH]ncc23)cc1,pKD,"Immobilization level 10000.0 pg/mm2, Rmax 37.0 pg/mm2, ka 181570.157 M-1s-1, kd 4.215 1/s",4.63
same,pKD,"Immobilization level 12000.0 pg/mm2, Rmax 45.0 pg/mm2, ka 212645.467 M-1s-1, kd 3.181 1/s",4.83
same,pKD,"Immobilization level 13000.0 pg/mm2, Rmax 31.0 pg/mm2, ka 239123.399 M-1s-1, kd 3.643 1/s",4.82
O=C(Nc1ccc2c(c1)CNC2)c1cc(Cl)ccc1SC1CCCC1,pKD,"Immobilization level 10000.0 pg/mm2, Rmax 23.0 pg/mm2, ka 575465.756 M-1s-1, kd 3.5 1/s",5.22
same,pKD,"Immobilization level 12000.0 pg/mm2, Rmax 62.0 pg/mm2, ka 231361.37 M-1s-1, kd 1.925 1/s",5.08
same,pKD,"Immobilization level 13000.0 pg/mm2, Rmax 43.0 pg/mm2, ka 253243.383 M-1s-1, kd 2.083 1/s",5.08
O=C(Nc1ccc2c(c1)CNC2)c1cc(Cl)cc2ccncc12,pKD,"Immobilization level 10000.0 pg/mm2, Rmax 18.0 pg/mm2, ka 555072.266 M-1s-1, kd 0.336 1/s",6.22
same,pKD,"Immobilization level 12000.0 pg/mm2, Rmax 46.0 pg/mm2, ka 241038.936 M-1s-1, kd 0.226 1/s",6.03
same,pKD,"Immobilization level 13000.0 pg/mm2, Rmax 30.0 pg/mm2, ka 431290.6 M-1s-1, kd 0.289 1/s",6.17

# From ChEMBL document CHEMBL5598561, “ASAP - In vitro binding kinetics” (2024)
